Experimental data reported in PubChem BioAssay AID1159580 (chemical genetic matrix, 2015).
Among all 5,500 compounds or so, about 2,000 (36%) were called active. Roughly 18% stayed inconclusive and do not appear here. No stated cut-off is given here; in the data, active means normalized growth mostly below about 0.91 (no sharp cut-off); inconclusive means no clear call, values can overlap the other calls; inactive means mostly above about 0.92. The list shows a part of the results.

Assay: chemical genetic growth profiling, strain panel (AID 1159580);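 further: tested at 20 µM; growth read once vehicle control cultures reached saturation at 30 °C; 1 = growth at the plate median or of vehicle wells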
Conditions: growth OD
[1] = S. cerevisiae deletion strains, locus YGR078C, strain PAC10, stronger effect = lower value
[2] = S. cerevisiae deletion strains, locus YMR263W, strain SAP30, stronger effect = lower value
[3] = S. cerevisiae deletion strains, locus YNL153C, strain GIM3, stronger effect = lower value
[4] = S. cerevisiae deletion strains, locus YNL322C, strain KRE1, stronger effect = lower value
[5] = S. cerevisiae deletion strains, locus YPL055C, strain LGE1, stronger effect = lower value
[6] = S. cerevisiae deletion strains, locus YPL241C, strain CIN2, stronger effect = lower value

Measured: normalized growth

CC1=C(C(=O)O)N2C(=O)[C@@H](NC(=O)C(N)C3=CCC=CC3)[C@H]2SC1 (stereo partly drawn)
inactive: S. cerevisiae deletion strains, locus YAL040C, strain CLN3, stronger effect = lower value 1.02 | S. cerevisiae deletion strains, locus YDR363W, strain ESC2, stronger effect = lower value 1.03 | S. cerevisiae deletion strains, locus YER002W, strain NOP16, stronger effect = lower value 1.02 | [1] 1.01 | [2] 1.03 | [3] 1.01 | S. cerevisiae deletion strains, locus YNL175C, strain NOP13, stronger effect = lower value 1.02 | S. cerevisiae deletion strains, locus YNL197C, strain WHI3, stronger effect = lower value 1.03 | S. cerevisiae deletion strains, locus YNL224C, strain SQS1, stronger effect = lower value 1.01 | [4] 1.03 | S. cerevisiae deletion strains, locus YOR083W, strain WHI5 (second series), stronger effect = lower value 1.04 | [5] 1.02 | [6] 1.01

CN=C1CN(O)C(c2ccccc2)=c2cc(Cl)ccc2=N1
inactive: S. cerevisiae deletion strains, locus YAL013W, strain DEP1, stronger effect = lower value 0.989 | S. cerevisiae deletion strains, locus YBR021W, strain FUR4, stronger effect = lower value 1.06 | S. cerevisiae deletion strains, locus YBR229C, strain ROT2, stronger effect = lower value 0.969 | S. cerevisiae deletion strains, locus YCL029C, strain bik1, stronger effect = lower value 0.981 | S. cerevisiae deletion strains, locus YDL035C, strain GPR1, stronger effect = lower value 1.01 | S. cerevisiae deletion strains, locus YDL074C, strain BRE1, stronger effect = lower value 0.965 | S. cerevisiae deletion strains, locus YDL101C, strain DUN1, stronger effect = lower value 0.974 | S. cerevisiae deletion strains, locus YDL134C, strain PPH21, stronger effect = lower value 0.983 | S. cerevisiae deletion strains, locus YDL185W, strain tfp1, stronger effect = lower value 0.946 | S. cerevisiae deletion strains, locus YDL192W, strain arf1, stronger effect = lower value 0.983 | S. cerevisiae deletion strains, locus YDR101C, strain arx1, stronger effect = lower value 1.01 | S. cerevisiae deletion strains, locus YDR150W, strain NUM1, stronger effect = lower value 0.971 | S. cerevisiae deletion strains, locus YDR162C, strain NBP2, stronger effect = lower value 0.94 | S. cerevisiae deletion strains, locus YDR318W, strain mcm21, stronger effect = lower value 1.01 | S. cerevisiae deletion strains, locus YDR388W, stronger effect = lower value 0.983 | S. cerevisiae deletion strains, locus YDR502C, strain sam2, stronger effect = lower value 0.971 | S. cerevisiae deletion strains, locus YEL061C, strain CIN8, stronger effect = lower value 0.985 | S. cerevisiae deletion strains, locus YER110C, stronger effect = lower value 0.985 | S. cerevisiae deletion strains, locus YER155C, strain BEM2, stronger effect = lower value 0.997 | S. cerevisiae deletion strains, locus YER167W, strain BCK2, stronger effect = lower value 1 | S. cerevisiae deletion strains, locus YGL078C, strain dbp3, stronger effect = lower value 0.975 | S. cerevisiae deletion strains, locus YGL086W, strain mad1, stronger effect = lower value 1 | S. cerevisiae deletion strains, locus YGL248W, strain PDE1, stronger effect = lower value 0.978 | [1] 0.978 | S. cerevisiae deletion strains, locus YGR135W, strain pre9, stronger effect = lower value 0.955 | S. cerevisiae deletion strains, locus YGR229C, strain SMI1, stronger effect = lower value 0.993 | S. cerevisiae deletion strains, locus YGR252W, strain gcn5, stronger effect = lower value 1.06 | S. cerevisiae deletion strains, locus YHR030C, strain SLT2, stronger effect = lower value 1 | S. cerevisiae deletion strains, locus YHR079C, strain IRE1 (second series), stronger effect = lower value 0.991 | S. cerevisiae deletion strains, locus YHR094C, strain hxt1, stronger effect = lower value 0.987 | S. cerevisiae deletion strains, locus YHR129C, strain ARP1, stronger effect = lower value 0.992 | S. cerevisiae deletion strains, locus YHR200W, strain rpn10, stronger effect = lower value 0.983 | S. cerevisiae deletion strains, locus YIL066C, strain RNR3, stronger effect = lower value 0.97 | S. cerevisiae deletion strains, locus YIL073C, strain SPO22, stronger effect = lower value 1.02 | S. cerevisiae deletion strains, locus YIL125W, strain kgd1, stronger effect = lower value 0.978 | S. cerevisiae deletion strains, locus YIR030C, strain dcg1, stronger effect = lower value 0.985 | S. cerevisiae deletion strains, locus YJL095W, strain BCK1, stronger effect = lower value 0.981 | S. cerevisiae deletion strains, locus YJL134W, strain LCB3, stronger effect = lower value 0.997 | S. cerevisiae deletion strains, locus YJL168C, strain set2, stronger effect = lower value 0.984 | S. cerevisiae deletion strains, locus YJL187C, strain SWE1 (second series), stronger effect = lower value 0.959 | S. cerevisiae deletion strains, locus YJR043C, strain POL32, stronger effect = lower value 1.03 | S. cerevisiae deletion strains, locus YJR075W, strain HOC1, stronger effect = lower value 0.988 | S. cerevisiae deletion strains, locus YKL009W, strain mrt4, stronger effect = lower value 0.982 | S. cerevisiae deletion strains, locus YKL068W, stronger effect = lower value 0.988 | S. cerevisiae deletion strains, locus YKL085W, strain MDH1 (second series), stronger effect = lower value 0.978 | S. cerevisiae deletion strains, locus YKL085W, strain MDH1, stronger effect = lower value 0.978 | S. cerevisiae deletion strains, locus YKL190W, strain CNB1, stronger effect = lower value 0.979 | S. cerevisiae deletion strains, locus YKR001C, strain vps1, stronger effect = lower value 0.998 | S. cerevisiae deletion strains, locus YLR039C, strain RIC1, stronger effect = lower value 0.973 | S. cerevisiae deletion strains, locus YLR058C, strain SHM2, stronger effect = lower value 0.983 | S. cerevisiae deletion strains, locus YLR102C, strain apc9, stronger effect = lower value 0.976 | S. cerevisiae deletion strains, locus YLR262C, strain YPT6, stronger effect = lower value 0.969 | S. cerevisiae deletion strains, locus YLR268W, strain sec22, stronger effect = lower value 0.991 | S. cerevisiae deletion strains, locus YLR330W, strain CHS5, stronger effect = lower value 0.998 | S. cerevisiae deletion strains, locus YLR342W, strain FKS1 (second series), stronger effect = lower value 1.06 | S. cerevisiae deletion strains, locus YLR371W, strain rom2, stronger effect = lower value 0.969 | S. cerevisiae deletion strains, locus YLR418C, strain cdc73, stronger effect = lower value 0.951 | S. cerevisiae deletion strains, locus YML016C, strain PPZ1, stronger effect = lower value 0.988 | S. cerevisiae deletion strains, locus YML032C, strain rad52, stronger effect = lower value 0.989 | S. cerevisiae deletion strains, locus YML124C, strain tub3, stronger effect = lower value 0.984 | S. cerevisiae deletion strains, locus YMR078C, strain ctf18, stronger effect = lower value 0.98 | [2] 0.957 | S. cerevisiae deletion strains, locus YMR307W, strain GAS1, stronger effect = lower value 1.06 | S. cerevisiae deletion strains, locus YNL067W, strain RPL9B, stronger effect = lower value 0.974 | S. cerevisiae deletion strains, locus YNL128W, strain TEP1, stronger effect = lower value 0.966 | [3] 0.962 | S. cerevisiae deletion strains, locus YNL233W, strain BNI4, stronger effect = lower value 0.98 | S. cerevisiae deletion strains, locus YNL250W, strain rad50, stronger effect = lower value 0.981 | S. cerevisiae deletion strains, locus YNL271C, strain bni1, stronger effect = lower value 0.985 | S. cerevisiae deletion strains, locus YNL298W, strain CLA4, stronger effect = lower value 0.977 | S. cerevisiae deletion strains, locus YNL307C, strain MCK1, stronger effect = lower value 0.999 | [4] 0.987 | S. cerevisiae deletion strains, locus YNR052C, strain pop2, stronger effect = lower value 0.985 | S. cerevisiae deletion strains, locus YOL006C, strain TOP1, stronger effect = lower value 0.949 | S. cerevisiae deletion strains, locus YOL012C, strain htz1 0.854 | S. cerevisiae deletion strains, locus YOL147C, strain pex11, stronger effect = lower value 0.995 | S. cerevisiae deletion strains, locus YOR061W, strain CKA2, stronger effect = lower value 0.969 | S. cerevisiae deletion strains, locus YOR069W, strain VPS5, stronger effect = lower value 1 | S. cerevisiae deletion strains, locus YOR136W, strain idh2, stronger effect = lower value 0.988 | S. cerevisiae deletion strains, locus YOR144C, strain elg1, stronger effect = lower value 0.984 | S. cerevisiae deletion strains, locus YOR184W, strain ser1, stronger effect = lower value 1.01 | S. cerevisiae deletion strains, locus YOR316C, strain cot1, stronger effect = lower value 0.975 | [5] 0.934 | [6] 0.99 | S. cerevisiae deletion strains, locus YPR119W, strain clb2, stronger effect = lower value 0.989 | S. cerevisiae deletion strains, locus YPR141C, strain kar3, stronger effect = lower value 0.962 | S. cerevisiae deletion strains, locus YPR163C, strain tif3, stronger effect = lower value 0.988 | S. cerevisiae deletion strains, locus YPR167C, strain met16, stronger effect = lower value 0.983 | S. cerevisiae deletion strains, strain wtn01, stronger effect = lower value 0.984 | S. cerevisiae strains, strain wild type, stronger effect = lower value 0.994
